Values joined by “and” are separate entries in the source; they are usually repeats but may differ in a detail not shown here. Equal entries are not always repeated. Out of some 5,500 compounds screened, about 2,000 (36%) were called active. Roughly 18% stayed inconclusive and do not appear here. No stated cut-off is given here; in the data, active means normalized growth mostly below about 0.91 (no sharp cut-off); inconclusive means no clear call, values can overlap the other calls; inactive means mostly above about 0.92. This is one part of the list.
Test: chemical genetic growth profiling, strain panel (AID 1159580);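 further: tested at 20 µM; growth read once vehicle control cultures reached saturation at 30 °C; 1 = growth at the plate median or of vehicle wells; lower values mean less growth of the strain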
Conditions: S. cerevisiae deletion strains, growth OD

Measured: normalized growth

COc1c2ccoc2nc2c(OC)c(OCC(O)C(C)(C)O)ccc12 (configuration not stated)
inactive: locus YAL013W, strain DEP1, hits give low values 0.992 | locus YAL021C, strain ccr4, hits give low values 1.04 | locus YAL026C, strain drs2, hits give low values 1.02 | locus YAL030W, strain snc1, hits give low values 1.01 | locus YBL061C, strain skt5, hits give low values 1.02 | locus YBR009C, strain hhf1, hits give low values 1.02 | locus YBR021W, strain FUR4, hits give low values 0.992 | locus YBR023C, strain chs3, hits give low values 1.02 | locus YBR171W, strain sec66, hits give low values 1.02 | locus YBR229C, strain ROT2, hits give low values 1 | locus YBR231C, strain swc5, hits give low values 1.01 | locus YBR279W, strain paf1, hits give low values 1.01 | locus YCL011C, strain gbp2, hits give low values 1.03 | locus YCL016C, strain dcc1, hits give low values 1.02 | locus YCL029C, strain bik1, hits give low values 0.974 | locus YCL061C, strain MRC1, hits give low values 1.03 | locus YCL069W, strain vba3, hits give low values 1.01 | locus YCR088W, strain abp1, hits give low values 1.02 | locus YDL005C, strain med2, hits give low values 1.01 | locus YDL035C, strain GPR1, hits give low values 0.992 | locus YDL040C, strain nat1, hits give low values 1.01 | locus YDL074C, strain BRE1, hits give low values 1.02 | locus YDL101C, strain DUN1, hits give low values 1 | locus YDL134C, strain PPH21, hits give low values 0.991 | locus YDL185W, strain tfp1, hits give low values 0.974 | locus YDL192W, strain arf1, hits give low values 0.984 | locus YDR001C, strain nth1, hits give low values 1.01 | locus YDR069C, strain doa4, hits give low values 1.03 | locus YDR101C, strain arx1, hits give low values 1 | locus YDR137W, strain rgp1, hits give low values 1.02 | locus YDR150W, strain NUM1, hits give low values 0.99 | locus YDR159W, strain sac3, hits give low values 1.01 | locus YDR162C, strain NBP2, hits give low values 1.02 | locus YDR195W, strain ref2 0.976 | locus YDR297W, strain sur2, hits give low values 1.02 | locus YDR318W, strain mcm21, hits give low values 0.981 | locus YDR334W, strain swr1, hits give low values 1.02 | locus YDR335W, strain msn5, hits give low values 1.02 | locus YDR388W, hits give low values 0.997 | locus YDR392W, strain spt3, hits give low values 0.982 | locus YDR502C, strain sam2, hits give low values 1.01 | locus YEL003W, strain gim4, hits give low values 1.01 | locus YEL037C, strain rad23, hits give low values 1.01 | locus YEL061C, strain CIN8 (second series), hits give low values 1.01 | locus YEL061C, strain CIN8, hits give low values 1 | locus YER015W, strain faa2, hits give low values 1.02 | locus YER016W, strain bim1, hits give low values 1.01 | locus YER110C, hits give low values 0.983 | locus YER111C, strain swi4, hits give low values 1.02 | locus YER155C, strain BEM2 (second series), hits give low values 1.04 | locus YER155C, strain BEM2, hits give low values 0.996 | locus YER167W, strain BCK2, hits give low values 0.972 | locus YFR010W, strain ubp6, hits give low values 1.02 | locus YGL078C, strain dbp3, hits give low values 0.983 | locus YGL086W, strain mad1, hits give low values 0.976 | locus YGL167C, strain pmr1, hits give low values 1.01 | locus YGL173C, strain kem1, hits give low values 1.02 | locus YGL227W, strain vid30, hits give low values 1.02 | locus YGL240W, strain doc1, hits give low values 1.04 | locus YGL248W, strain PDE1, hits give low values 0.991 | locus YGL253W, strain hxk2, hits give low values 1.02 | locus YGR078C, strain PAC10, hits give low values 1.02 | locus YGR135W, strain pre9, hits give low values 0.995 | locus YGR229C, strain SMI1, hits give low values 1.02 | locus YGR252W, strain gcn5, hits give low values 0.984 | locus YHR013C, strain ard1, hits give low values 1.03 | locus YHR027C, strain rpn1, hits give low values 1.01 | locus YHR030C, strain SLT2, hits give low values 0.99 and 1.02 | locus YHR079C, strain IRE1 (second series), hits give low values 1 | locus YHR079C, strain IRE1, hits give low values 1.03 | locus YHR094C, strain hxt1, hits give low values 0.971 | locus YHR129C, strain ARP1, hits give low values 1 | locus YHR142W, strain chs7, hits give low values 1.03 | locus YHR200W, strain rpn10, hits give low values 0.974 | locus YIL066C, strain RNR3, hits give low values 0.998 | locus YIL073C, strain SPO22, hits give low values 0.9 | locus YIL125W, strain kgd1, hits give low values 0.999 | locus YIR030C, strain dcg1, hits give low values 0.983 | locus YJL092W, strain hpr5, hits give low values 1.01 | locus YJL095W, strain BCK1 (second series), hits give low values 1.01 | locus YJL095W, strain BCK1, hits give low values 1.05 and 1 | locus YJL115W, strain asf1, hits give low values 1.02 | locus YJL129C, strain trk1, hits give low values 1.04 | locus YJL134W, strain LCB3, hits give low values 0.989 | locus YJL154C, strain vps35, hits give low values 1.02 | locus YJL164C, strain tpk1, hits give low values 1.02 | locus YJL166W, strain qcr8, hits give low values 1.02 | locus YJL168C, strain set2, hits give low values 0.995 | locus YJL187C, strain SWE1 (second series), hits give low values 1.01 | locus YJL187C, strain SWE1, hits give low values 1.01 | locus YJR043C, strain POL32, hits give low values 0.987 | locus YJR066W, strain TOR1, hits give low values 0.964

From PubChem BioAssay AID1159580 (chemical genetic matrix, 2015)
